Holding throughout (assay): NCI-60 one-dose screen, 48 h (100 = growth as untreated, 0 = no growth, -100 = all killed)
What all share (details): 10 µM unless noted

The subject of experiment [1] is NCI-H23 lung.
Experiment [2] relates to NCI-H226 lung.
In experiment [3] the test system is NCI-H322M lung.
Experiment [4] deals with HOP-62 NSCLC.
Experiment [5] concerns NCI-H460 lung.
In experiment [6] the test system is HOP-92 NSCLC.
Experiment [7] relates to NCI-H522 lung.
Experiment [8] deals with A549/ATCC NSCLC.
The test system of experiment [9] is 786-0 renal.
In experiment [10] the test system is COLO 205 colon.
Experiment [11] has as its system DU-145 prostate.
Experiment [12] concerns K-562 leukemia.
Experiment [13] deals with MALME-3M melanoma.
Experiment [14] deals with MDA-MB-231 breast.
For experiment [15], the system named is RXF 393 renal.
Experiment [16] has as its system SF-268 CNS.
The subject of experiment [17] is SF-295 CNS.
The subject of experiment [18] is SF-539 CNS.
Experiment [19] deals with UACC-257 melanoma.
Experiment [20] concerns M14 melanoma.

About 83,000 compounds went through this panel and 20% of them were active in at least one assay; those are over-represented in the sample as a whole.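 Negative percent growth values reflect cell death: -40 means 40% of the cells present at the start died, and -100 means all died.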 Values without a mark were called inactive. Calls of active or inactive are those of the source. The calls were made as follows: active = growth percent below 10; inactive = the rest.

For the compound `CC(=O)Nc1cccc(-c2ccc3c(c2)NC(=O)/C3=C\c2ccc[nH]2)c1`, the growth in [1] is 27.8%; in [2], 52.7%; in [3] it was 40.9%; in experiment [4], 55.3%; in experiment [5], 21.6%; in experiment [6], 80.8%. Further, the growth in [7] was 16.6%; in experiment [8], 40.4%; in experiment [9], 59%; in [10] it was 38.8%; in [11], 57.4%; in experiment [12] it was 12.3%. Further, the growth in [13] was 71.7%; in [14], 34.9%; in experiment [15], 54.3%; in experiment [16], 67.5%; in [17], 32.6%; in experiment [18], 28.1%. Moreover, the growth was 73.2% in experiment [19] and 39.1% in experiment [20].

As for `COc1cc(-c2csc(NC(=O)c3cc(F)cc(C(F)(F)F)c3)n2)cc(OC)c1OC`, the growth is 49.8% in experiment [1]; 27.7% in experiment [2]; 68% in [3]; 39.3% in experiment [4]; 19.5% in experiment [5]; 51.2% in [6]. Besides, the growth was -10.8% (active) in [7]; 64.4% in [8]; 29.4% in experiment [9]; 25.5% in experiment [10]; 14.6% in [11]; 8.12% (active) in experiment [12]. Moreover, the growth in experiment [13] is 40.3%; in [14] it was 56.5%; in experiment [15], 11.8%; in experiment [16], 42.4%; in experiment [17], 38.1%; in experiment [18], 26.8%. The growth was 58.6% in experiment [19] and 23.6% in experiment [20].

Take `COc1cc2nc(-c3ccc(Cl)cc3)cc(OCCCN3CCCCC3)c2cc1OC`: the growth in experiment [1] is 64.7%; in [2] it was -9.93% (active); in experiment [3] it was 63.1%; in experiment [4], 54.7%; in experiment [5], 25.6%; in experiment [6], 34.2%. The growth in experiment [7] is 34%; in experiment [8] it was 36%; in experiment [9], 72.5%; in experiment [10], 16.1%; in experiment [11], 40.9%; in experiment [12] it was 14.3%. Also, the growth was 46.1% in experiment [13]; 27.4% in experiment [14]; 39.1% in experiment [15]; 57.5% in experiment [16]; -51.3% (active) in experiment [17]; 49.5% in experiment [18]. In addition, the growth in [19] was -0.848% (active); in experiment [20] it was -28.2% (active).

Regarding `CCCNC(=O)Oc1ccc(/C(=C(\C)c2ccccc2)c2ccc(OCCCN(C)C)cc2)cc1`, the growth is 75.6% in [1]; 102% in [2]; 81.2% in experiment [3]; 78.3% in experiment [4]; 75.1% in experiment [5]; 68.2% in experiment [6]. Moreover, the growth in experiment [7] is 79.6%; in [8], 70%; in experiment [9], 58.6%; in experiment [10] it was 52.8%; in experiment [11] it was 89.7%; in [12], 11.5%. The growth in experiment [13] is 40.8%; in experiment [14], 59.4%; in experiment [15] it was 71.1%; in [16] it was 71.8%; in [17], 64%; in experiment [18], 63.9%. The results for the growth in experiment [19] and in [20] were 8.5% (active) and 25.2%, respectively.

Regarding `CN1CCN(c2ccc(NC3=C(Cl)C(=O)c4ncccc4C3=O)cc2C(F)(F)F)CC1`, the growth was 58.7% in [1]; 102% in experiment [2]; 98% in [3]; 114% in experiment [4]; 101% in experiment [5]; -76.4% (active) in [6]. In addition, the growth in experiment [7] was -49.8% (active); in [8], 104%; in experiment [9], 82.6%; in experiment [10], -16.7% (active); in experiment [11], 96.6%; in experiment [12] it was 3.72% (active). In addition, the growth in [13] was -92.1% (active); in experiment [14], 4.49% (active); in [15] it was -71.4% (active); in experiment [16], 87.7%; in [17], 106%; in experiment [18] it was 104%. Further, the growth in experiment [19] was -56.8% (active); in experiment [20], 39.8%.

In the case of `CCCCCCNC(=O)Oc1ccc(/C(=C(\C)c2ccccc2)c2ccc(OCCCN(C)C)cc2)cc1`, the growth in experiment [1] is 82.8%; in experiment [2], 104%; in experiment [3] it was 75.2%; in experiment [4] it was 98.3%; in [5] it was 39.1%; in [6], 83.7%. The growth is 88.9% in [7]; 72.7% in experiment [8]; 71% in experiment [9]; 58.1% in experiment [10]; 99.6% in [11]; 3.9% (active) in experiment [12]. Also, the growth in experiment [13] was 54%; in experiment [14] it was 82.7%; in [15], 75.4%; in experiment [16], 79.4%; in experiment [17], 93.7%; in experiment [18] it was 79.4%. The growth was 86.2% in experiment [19] and 40.1% in experiment [20].

As to `CC(C)(C)c1ccc(NS(=O)(=O)c2ccc3nc(NC(=O)c4cnccn4)[nH]c3c2)cc1`, the growth is 52% in experiment [1]; 44.3% in [2]; 41.9% in experiment [3]; 53.4% in experiment [4]; 6.16% (active) in experiment [5]; 36.7% in experiment [6]. In addition, the growth in experiment [7] is 20.4%; in experiment [8], 38.8%; in experiment [9], 30%; in experiment [10] it was 21.7%; in [11] it was 34.3%; in [12] it was 15.7%. The growth is 31.9% in experiment [13]; 50.5% in experiment [14]; 13.5% in experiment [15]; 37.7% in [16]; 35% in [17]; -0.716% (active) in experiment [18]. For the same compound, the growth is 46.7% in experiment [19] and 35.1% in experiment [20].

Regarding `Cn1cc(CC2CC(=O)N(c3ccccc3)C2=O)sc1=NC(=O)c1ccccc1` (stereo not given), the growth in experiment [1] was 95.8%; in experiment [2] it was 97.5%; in experiment [3], 92.5%; in [4] it was 92.9%; in experiment [5], 106%; in experiment [6], 85.1%. Also, the growth in [7] was 92.8%; in [8] it was 101%; in experiment [9], 94.4%; in experiment [10], 111%; in experiment [11], 103%; in experiment [12], 104%. Further, the growth in [13] is 89.9%; in experiment [14] it was 111%; in experiment [15], 92.2%; in experiment [16] it was 96.2%; in experiment [17], 102%; in experiment [18], 99.8%. The growth in [19] was 98%; in experiment [20], 90.9%.

The values are drawn from PubChem BioAssay (NCI).
